# ssDAF12 agonist: S. stercoralis DAF-12 nuclear receptor activators, primary screen, cell-based, luminescence, HEK293, GRIP1 co-expression, lit1-tk-luc; HEK293 ssDAF-12/GRIP1 lit1-tk-luc reporter; % of 3 µM dafachronic acid response; 370,000 tested, 1% active; AID 652126, 2013; activation, % at 6.8 µM;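 active means activation above the mean over all tested compounds plus 3 SD, cut at about 0.9% in these data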;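 further: 0% = DMSO-only wells and 100% = 3 µM delta7-dafachronic acid wells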
# hgDAF12 agonist: H. glycines DAF-12 receptor agonists, primary screen, cell-based, luminescence, HEK293, GAL4 fusion, UAS-luciferase | HEK293 GAL4-hgDAF12 UAS-luciferase reporter, agonist luminescence; normalized to butyrate control | Nuclear hormone receptor DAF-12 (Heterodera glycines), GAL4 fusion | 370,000 tested, 1.8% active | activation, % at 6.8 µM;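 active means activation above a cutoff set at the mean of all screened compounds plus 3 SD, cut at about 10% in these data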;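 further: 0% = DMSO wells and 100% = sodium butyrate wells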
# hcDAF-12 act: H. contortus DAF-12 nuclear receptor activators, primary screen, cell-based, luminescence, HEK293, lit1-tk-luc reporter | 370,000 tested, 1.4% active | activation, % at 6.8 µM | HEK293 hcDAF-12 lit1-tk-luc reporter; 0% DMSO, 100% Δ7-dafachronic acid;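 active means activation above the mean of all tested compounds plus 3 SD, cut at about 5.5% in these data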;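 further: 100% = response to 3 µM Δ7-dafachronic acid high control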
# DAX1 inh-1: DAX1 (NR0B1) inhibitors, primary screen, cell-based, HEK293, Gal4-DAX1, luciferase luminescence | Nuclear receptor subfamily 0 group B member 1 (Homo sapiens), P51843 | HEK293 Gal4-DAX1 luciferase reporter | inhibition, % at 6.75 µM | 340,000 tested, 0.99% active;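 active means inhibition above the mean over all tested compounds plus 3 SD, cut at about 4.2% in these data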;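 further: 0% = DAX1-transfected cells with DMSO and 100% = empty-vector control cells with DMSO; inhibition shows as a rise in luminescence from relieved DAX1 repression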
# Target sequence (P51843 207-470 limits assumed): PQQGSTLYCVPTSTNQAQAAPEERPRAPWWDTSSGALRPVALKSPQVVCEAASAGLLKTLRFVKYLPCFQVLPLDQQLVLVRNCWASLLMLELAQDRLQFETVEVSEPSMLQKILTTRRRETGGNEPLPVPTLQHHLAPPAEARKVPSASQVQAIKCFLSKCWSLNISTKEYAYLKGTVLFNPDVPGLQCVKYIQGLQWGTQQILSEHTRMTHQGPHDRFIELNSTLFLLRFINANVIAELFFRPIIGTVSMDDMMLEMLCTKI
# DAX1 inh-2: DAX1 (NR0B1) inhibitors on StAR promoter, primary screen, cell-based, luminescence, SF-1 (NR5A1), full-length DAX-1; inhibition, % at 6.8 µM; HEK293T StAR-luciferase reporter, SF-1/DAX-1 repression relief; 370,000 tested, 1.1% active;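 active means inhibition above the mean over all tested compounds plus 3 SD, cut at about 3.6% in these data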;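 further: 0% = DAX-1 cells with DMSO and 100% = cells lacking DAX-1 with DMSO; higher inhibition means more luminescence from relief of DAX-1 repression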
# DAX1 conf: DAX1 (NR0B1) inhibitors relieving SF-1 repression, confirmation, cell-based, luminescence, HEK293T, full-length DAX-1, SF-1 activated StAR promoter. 2,400 tested, 87% active. inhibition, % at 6.8 µM. AID 652134, 2013. HEK293T StAR-promoter luciferase reporter, SF-1/DAX-1 repression. shares compounds with DAX1 inh-2;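 active means inhibition above the average of every tested compound plus 3 SD, cut at about 3.8% in these data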;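 further: 0% = DAX-1 cells with DMSO and 100% = no DAX-1 control cells with DMSO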
# SF1 mutant ctr: StAR reporter signal changes without DAX1, counter-screen for DAX1 inhibitor project, cell-based, luminescence, AF-2 mutant SF-1, transactivation; shares compounds with DAX1 inh-2; HEK293 StAR-luciferase, SF-1 AF2 mutant; inhibition, % at 6.8 µM; 2,400 tested, 78% active; AID 652136, 2013;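 active means inhibition above the mean of all tested compounds plus 3 SD, cut at about 3% in these data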;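 further: 0% = DAX-1 transfected cells with DMSO and 100% = cells without DAX-1 with DMSO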
# LXR ag: LXR agonists, Gal4 luciferase reporter, confirmation, counter-screen for hcDAF-12 agonist project, cell-based, luminescence, HEK293, H. contortus campaign; shares compounds with hcDAF-12 act; HEK293 Gal4-LXR tk-luc reporter, 24 h; normalized: DMSO 0%, positive control 100%; 3,400 tested, under 10 active; activation, % at 6.8 µM;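 active means mean percent activation of the reporter above a cutoff set as the average over tested compounds plus their standard deviation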
# Target sequence (P55055 whole entry, looked up, the tested form may be a part): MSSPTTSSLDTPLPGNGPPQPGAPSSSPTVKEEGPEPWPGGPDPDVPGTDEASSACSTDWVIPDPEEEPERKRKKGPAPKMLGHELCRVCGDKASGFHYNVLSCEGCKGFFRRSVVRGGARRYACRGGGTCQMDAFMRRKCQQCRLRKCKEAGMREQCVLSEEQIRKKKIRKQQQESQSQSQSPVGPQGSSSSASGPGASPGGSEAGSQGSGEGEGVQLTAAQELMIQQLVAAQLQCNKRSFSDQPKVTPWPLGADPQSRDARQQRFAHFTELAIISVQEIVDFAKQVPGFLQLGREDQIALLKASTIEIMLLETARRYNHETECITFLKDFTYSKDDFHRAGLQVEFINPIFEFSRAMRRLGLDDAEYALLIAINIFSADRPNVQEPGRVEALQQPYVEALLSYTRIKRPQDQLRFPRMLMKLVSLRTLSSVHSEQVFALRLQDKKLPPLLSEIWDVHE
# hcDAF12 conf: H. contortus DAF-12 receptor agonists, confirmation, cell-based, luminescence, HEK293, lit1-tk-luc, triplicate; shares compounds with hcDAF-12 act; HEK293 hcDAF-12 lit1-tk-luc reporter; % of Δ7-dafachronic acid response; activation, % at 6.8 µM; 3,400 tested, 61% active; AID 743032, 2013;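 active means mean activation across triplicate tests above the threshold derived from the earlier primary screen, cut at about 5.5% in these data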;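 further: 0% = DMSO only wells and 100% = 3 µM Δ7-dafachronic acid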
# hgDAF12 conf: H. glycines DAF-12 receptor agonists, confirmation, cell-based, luminescence, HEK293, GAL4-LBD fusion; shares compounds with hgDAF12 agonist; HEK293 GAL4-hgDAF12 luciferase reporter, agonist mode; percent of butyrate response; activation, % at 6.8 µM; 3,300 tested, 80% active; AID 743050, 2013;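 active means mean activation over triplicate wells above the hit cutoff derived from the earlier primary screen, cut at about 11% in these data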;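 further: 0% = DMSO low control and 100% = 2 mM sodium butyrate high control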
# LXR ag 2: LXR agonists, Gal4 luciferase reporter, confirmation, counter-screen for hgDAF-12 agonist project, cell-based, luminescence, HEK293, H. glycines campaign; shares compounds with hgDAF12 agonist; 24 h; activation, % at 6.8 µM; 3,300 tested, under 10 active; AID 743051, 2013;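 active means mean activation of the triplicate above a set limit carried over from the primary screen, none filed active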
# The depositor's hits bear a star; nt = no result shown. Compounds with a hit are over-represented: about 4.1% of the library has one in this group of screens.
SMILES,ssDAF12 agonist,hgDAF12 agonist,hcDAF-12 act,DAX1 inh-1,DAX1 inh-2,DAX1 conf,SF1 mutant ctr,hgDAF12 conf,LXR ag 2,others
Cc1ccc(C=Cc2ccccn2)cc1,-0.1,13.2*,3.2,4.5*,7.5*,11.7*,4.9*,20.3*,0.7,
CC(=O)c1ccc(NC(=O)c2noc3c2CCC3)cc1,-1.2,5.9,3.2,-4.8,2.4,nt,nt,nt,nt,
O=C(NCc1ccccc1)C(c1ccccc1)n1c(C2CC2)nc2ccccc21 (stereo unspecified),1.9*,19.8*,2.1,nt,6.1*,10.6*,5.2*,15.9*,0.8,
CCCN1CCCCC(NC(=O)c2ccc(Cl)cc2Cl)C1=O (stereo unspecified),-0.2,-1.1,-0.6,nt,-0.7,nt,nt,nt,nt,
COC(=O)C1=C(C)N(C)C(=NCc2cc(OC)c(OC)c(OC)c2)NC1c1ccc(C(F)(F)F)cc1 (stereo unspecified),-1.2,-2.2,-1.9,nt,0.7,nt,nt,nt,nt,
CC(C)c1ccc(/C=C/C(=O)Nc2nncs2)cc1,0.7,18.9*,12.8*,-0.3,5.5*,13.8*,4.8*,18.4*,1.4,LXR ag=2.2;hcDAF12 conf=6.3*
O=C(CCC(=O)N1CCN(C2c3ccccc3-c3ccccc32)CC1)Nc1nnc(C(F)(F)F)s1,-1.2,0.9,-0.7,nt,0.8,nt,nt,nt,nt,
NNC(=O)c1oc2ccccc2c1-n1cccc1,-0.5,1.6,-2.1,0.3,-0.1,nt,nt,nt,nt,
CC1CC(C)CN(c2oc(Cc3ccccc3)nc2C#N)C1 (stereo unspecified),-1.7,-3.3,-2.4,-0.7,0.0,nt,nt,nt,nt,
COCCNc1nc(-c2cc3ccccc3o2)cs1,0.2,15.9*,8.7*,1.1,6.7*,9.9*,7.2*,18.3*,1.0,LXR ag=1.5;hcDAF12 conf=7.5*
O=C(CNC(=O)c1cccs1)Nc1ccc2c(c1)OCCO2,0.5,17.3*,4.3,2.4,12.3*,8.0*,4.0*,16.3*,0.9,
Cc1ccn2c(c1)nc(=S)n2C(=O)c1ccccc1,0.5,15.0*,6.7*,4.5*,6.5*,8.0*,0.7,10.8*,0.8,LXR ag=1.4;hcDAF12 conf=11.6*
Cc1ccc(-c2nc(Nc3ccccc3)n[nH]2)cc1,1.4*,14.4*,12.2*,2.4,6.2*,23.0*,11.4*,21.7*,1.3,LXR ag=1.9;hcDAF12 conf=13.1*
CCC(C)N(C(=O)Cn1nc(Cc2ccncc2)c2ccccc2c1=O)C(C)CC (stereo unspecified),-1.3,-2.1,-1.2,nt,-0.3,nt,nt,nt,nt,
Cn1c(=O)c2cc(S(=O)(=O)N3CCN(c4ccc(F)cc4)CC3)ccc2n(C)c1=O,-1.2,-0.1,-1.2,nt,-0.4,nt,nt,nt,nt,
Cc1ccc(NC(=S)c2nc3ccccc3[nH]2)c(C)c1,1.6*,23.9*,6.8*,0.7,5.1*,16.6*,8.1*,18.8*,0.7,LXR ag=1.5;hcDAF12 conf=12.5*
O=C(Nc1ccccc1)c1ccc(-c2ccccc2)s1,0.7,14.2*,2.1,4.2,5.4*,12.1*,8.5*,16.8*,0.5,
C[C@@H]1CCCN1c1cccc2c1S(=O)(=O)N1CC[C@H](C1)O2,0.8,0.1,-2.8,nt,-0.3,nt,nt,nt,nt,
O=C(NC(=S)Nc1ccc2c(c1)OCCO2)c1ccccc1,0.3,14.4*,4.0,1.3,4.7*,15.8*,8.7*,20.6*,0.9,
Nc1ccn([C@@H]2O[C@H](C(=O)N[C@H](Cc3ccccc3)C(=O)N3CCSC3)[C@@H](O)[C@H]2O)c(=O)n1,-0.5,-3.2,0.4,nt,-0.5,nt,nt,nt,nt,
Cn1nnc2cc(NC(=O)Nc3ccccc3F)ccc21,0.1,15.5*,3.8,1.6,7.4*,9.8*,4.4*,14.1*,0.8,
Cc1cc(C(=O)CSc2nn(-c3ccccc3)c(=S)s2)c(C)n1Cc1ccco1,-1.8,-4.9,-2.1,-3.0,-0.6,nt,nt,nt,nt,
Cc1ccc(Cc2c(-c3ccc(F)cc3)nc3cc(C)ccn23)cc1,-0.4,17.0*,1.5,2.7,6.6*,0.4,0.4,6.8,0.3,
COC(=O)[C@]12C[C@H](CC(=O)N3CCC(c4ccccc4)CC3)C(=O)N(Cc3ccc(Cl)cc3Cl)C1=C[C@H](COCc1ccccc1)O[C@@H]2C,-0.9,-2.9,-1.7,nt,-1.5,nt,nt,nt,nt,
CC(/C=N/NC(=O)Cc1cccs1)=C\c1ccco1,-0.9,4.0,1.7,-0.5,1.0,nt,nt,nt,nt,
COC(=O)c1cc2c(c3c4cc(F)ccc4n(S(=O)(=O)c4ccc(OC)cc4)c13)C(=O)N(C)C2,-0.7,-2.7,-0.5,nt,-0.1,nt,nt,nt,nt,
Cc1ccc2nc(-c3ccc(F)cc3)c(Cc3ccccc3C(F)(F)F)n2c1,1.7*,13.9*,4.9,nt,4.7*,2.4,4.6*,6.3,0.3,
COC(=O)[C@]12C[C@H](CC(=O)NCCc3ccccc3OC)C(=O)N(Cc3ccc(Cl)cc3Cl)C1=C[C@H](COCc1ccccc1)O[C@@H]2C,-2.2,-0.2,-4.3,nt,-2.9,nt,nt,nt,nt,
COC(=O)C1=C(C)N(Cc2ccccc2C(F)(F)F)C(=NCc2ccc(OC)cc2)NC1c1ccccc1C(F)(F)F (stereo unspecified),-1.2,-0.3,-1.9,nt,-0.6,nt,nt,nt,nt,
